According to PubChem BioAssay AID1159580 (chemical genetic matrix, 2015):
Out of some 5,500 compounds screened, about 2,000 (36%) were called active. Inconclusive results (about 18%) are left out. No stated cut-off is given here; in the data, active means normalized growth mostly below about 0.91 (no sharp cut-off); inconclusive means no clear call, values can overlap the other calls; inactive means mostly above about 0.92. This is one part of the list.

Test: chemical genetic growth profiling, strain panel (AID 1159580);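 further: tested at 20 µM; growth read once vehicle control cultures reached saturation at 30 °C; 1 = growth at the plate median or of vehicle wells; lower values mean less growth of the strain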
Details: growth OD

Measured: normalized growth

CC(=O)Oc1ccc(Cl)c2cccnc12
inactive: S. cerevisiae deletion strains, locus YOL012C, strain htz1 0.23
active: S. cerevisiae deletion strains, locus YJL187C, strain SWE1, active compounds read low 0.0588 | S. cerevisiae deletion strains, locus YJR043C, strain POL32, active compounds read low 0.0605 | S. cerevisiae deletion strains, locus YJR075W, strain HOC1, active compounds read low 0.0612 | S. cerevisiae deletion strains, locus YKL009W, strain mrt4, active compounds read low 0.0837 | S. cerevisiae deletion strains, locus YKL068W, active compounds read low 0.061 | S. cerevisiae deletion strains, locus YKL085W, strain MDH1 (second series), active compounds read low 0.0554 | S. cerevisiae deletion strains, locus YKL085W, strain MDH1, active compounds read low 0.0554 | S. cerevisiae deletion strains, locus YKL160W, strain elf1, active compounds read low 0.058 | S. cerevisiae deletion strains, locus YKL190W, strain CNB1, active compounds read low 0.0452 | S. cerevisiae deletion strains, locus YKR001C, strain vps1, active compounds read low 0.0643 | S. cerevisiae deletion strains, locus YKR026C, strain gcn3, active compounds read low 0.0619 | S. cerevisiae deletion strains, locus YKR091W, strain srl3, active compounds read low 0.0618 | S. cerevisiae deletion strains, locus YLL001W, strain dnm1, active compounds read low 0.0631 | S. cerevisiae deletion strains, locus YLL026W, active compounds read low 0.0596 | S. cerevisiae deletion strains, locus YLL041C, strain sdh2, active compounds read low 0.0561 | S. cerevisiae deletion strains, locus YLR027C, strain aat2, active compounds read low 0.0554 | S. cerevisiae deletion strains, locus YLR039C, strain RIC1, active compounds read low 0.0795 | S. cerevisiae deletion strains, locus YLR058C, strain SHM2, active compounds read low 0.0497 | S. cerevisiae deletion strains, locus YLR102C, strain apc9, active compounds read low 0.0628 | S. cerevisiae deletion strains, locus YLR221C, strain rsa3, active compounds read low 0.061 | S. cerevisiae deletion strains, locus YLR258W, strain gsy2, active compounds read low 0.0582 | S. cerevisiae deletion strains, locus YLR262C, strain YPT6 (second series), active compounds read low 0.0745 | S. cerevisiae deletion strains, locus YLR262C, strain YPT6, active compounds read low 0.0956 | S. cerevisiae deletion strains, locus YLR268W, strain sec22, active compounds read low 0.0707 | S. cerevisiae deletion strains, locus YLR320W, strain mms22, active compounds read low 0.074 | S. cerevisiae deletion strains, locus YLR330W, strain CHS5, active compounds read low 0.0507 | S. cerevisiae deletion strains, locus YLR342W, strain FKS1 (second series), active compounds read low 0.0702 | S. cerevisiae deletion strains, locus YLR342W, strain FKS1, active compounds read low 0.0632 | S. cerevisiae deletion strains, locus YLR357W, strain rsc2, active compounds read low 0.13 | S. cerevisiae deletion strains, locus YLR370C, strain arc18, active compounds read low 0.0627 | S. cerevisiae deletion strains, locus YLR371W, strain rom2, active compounds read low 0.0668 | S. cerevisiae deletion strains, locus YLR384C, strain iki3, active compounds read low 0.0595 | S. cerevisiae deletion strains, locus YLR418C, strain cdc73, active compounds read low 0.101 | S. cerevisiae deletion strains, locus YML016C, strain PPZ1, active compounds read low 0.0485 | S. cerevisiae deletion strains, locus YML032C, strain rad52, active compounds read low 0.0749 | S. cerevisiae deletion strains, locus YML120C, strain ndi1, active compounds read low 0.0578 | S. cerevisiae deletion strains, locus YML124C, strain tub3, active compounds read low 0.0617 | S. cerevisiae deletion strains, locus YMR058W, strain fet3, active compounds read low 0.0625 | S. cerevisiae deletion strains, locus YMR078C, strain ctf18, active compounds read low 0.0737 | S. cerevisiae deletion strains, locus YMR125W, strain sto1, active compounds read low 0.081 | S. cerevisiae deletion strains, locus YMR129W, active compounds read low 0.0589 | S. cerevisiae deletion strains, locus YMR205C, strain PFK2, active compounds read low 0.0841 | S. cerevisiae deletion strains, locus YMR223W, strain ubp8, active compounds read low 0.069 | S. cerevisiae deletion strains, locus YMR231W, strain pep5, active compounds read low 0.0641 | S. cerevisiae deletion strains, locus YMR307W, strain GAS1, active compounds read low 0.122 | S. cerevisiae deletion strains, locus YNL067W, strain RPL9B, active compounds read low 0.0485 | S. cerevisiae deletion strains, locus YNL071W, strain lat1, active compounds read low 0.0618 | S. cerevisiae deletion strains, locus YNL153C, strain GIM3, active compounds read low 0.048 | S. cerevisiae deletion strains, locus YNL209W, strain ssb2, active compounds read low 0.0585 | S. cerevisiae deletion strains, locus YNL233W, strain BNI4, active compounds read low 0.0581 | S. cerevisiae deletion strains, locus YNL248C, strain rpa49, active compounds read low 0.0904 | S. cerevisiae deletion strains, locus YNL250W, strain rad50, active compounds read low 0.127 | S. cerevisiae deletion strains, locus YNL271C, strain bni1, active compounds read low 0.0631 | S. cerevisiae deletion strains, locus YNL298W, strain CLA4, active compounds read low 0.0622 | S. cerevisiae deletion strains, locus YNL307C, strain MCK1, active compounds read low 0.0688 | S. cerevisiae deletion strains, locus YNL322C, strain KRE1 (second series), active compounds read low 0.0653 | S. cerevisiae deletion strains, locus YNR049C, strain mso1, active compounds read low 0.06 | S. cerevisiae deletion strains, locus YNR052C, strain pop2, active compounds read low 0.0622 | S. cerevisiae deletion strains, locus YOL147C, strain pex11, active compounds read low 0.0595 | S. cerevisiae deletion strains, locus YOR001W, strain rrp6, active compounds read low 0.0713 | S. cerevisiae deletion strains, locus YOR061W, strain CKA2, active compounds read low 0.0492 | S. cerevisiae deletion strains, locus YOR069W, strain VPS5, active compounds read low 0.0514 | S. cerevisiae deletion strains, locus YOR070C, strain gyp1, active compounds read low 0.0596 | S. cerevisiae deletion strains, locus YOR080W, strain dia2, active compounds read low 0.064 | S. cerevisiae deletion strains, locus YOR083W, strain WHI5, active compounds read low 0.0594 | S. cerevisiae deletion strains, locus YOR106W, strain vam3, active compounds read low 0.0646 | S. cerevisiae deletion strains, locus YOR136W, strain idh2, active compounds read low 0.0755 | S. cerevisiae deletion strains, locus YOR144C, strain elg1, active compounds read low 0.0602 | S. cerevisiae deletion strains, locus YOR184W, strain ser1, active compounds read low 0.0785 | S. cerevisiae deletion strains, locus YOR265W, strain rbl2, active compounds read low 0.0601 | S. cerevisiae deletion strains, locus YOR270C, strain vph1, active compounds read low 0.104 | S. cerevisiae deletion strains, locus YOR290C, strain snf2, active compounds read low 0.0601 | S. cerevisiae deletion strains, locus YOR316C, strain cot1, active compounds read low 0.0595 | S. cerevisiae deletion strains, locus YPL051W, strain arl3, active compounds read low 0.0618 | S. cerevisiae deletion strains, locus YPL055C, strain LGE1, active compounds read low 0.0661 | S. cerevisiae deletion strains, locus YPL078C, strain atp4, active compounds read low 0.0648 | S. cerevisiae deletion strains, locus YPL106C, strain sse1, active compounds read low 0.0984 | S. cerevisiae deletion strains, locus YPL240C, strain hsp82, active compounds read low 0.0604 | S. cerevisiae deletion strains, locus YPL241C, strain CIN2, active compounds read low 0.0494 | S. cerevisiae deletion strains, locus YPR119W, strain clb2, active compounds read low 0.0672 | S. cerevisiae deletion strains, locus YPR141C, strain kar3, active compounds read low 0.0666 | S. cerevisiae deletion strains, locus YPR163C, strain tif3, active compounds read low 0.0706 | S. cerevisiae deletion strains, locus YPR167C, strain met16, active compounds read low 0.0624 | S. cerevisiae deletion strains, strain wtn01, active compounds read low 0.0713 | S. cerevisiae strains, strain wild type, active compounds read low 0.0465
